Drawing on PubChem BioAssay AID1486 (The Scripps Research Institute Molecular Screening Center, 2009), this text covers inhibition for 95 compounds.

Screen size: about 220,000 compounds; about 2,400 (1.1%) were called active.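 How the source made its calls: active means inhibition above a per-campaign cutoff, the mean inhibition of all tested compounds plus 3 SD (cut at about 27% in these data); inactive means the rest.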 Shown is part of a subset that was picked to be rich in actives.

The experiment can be described thus: growth loss in parental Ba/F3 cells – cell-based, murine pro-B, CellTiter-Glo luminescence, counter-screen for JAK2V617F inhibitor project (AID 1486).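 Further: 0% = DMSO wells and 100% = JAK Inhibitor I control wells.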 Conditions: Ba/F3 parental viability, CellTiter-Glo ATP luminescence; at 5.6 µM; active compounds read high. (In ATP-based viability assays light output follows the ATP content of the culture.)
Take `CC1CCN(c2c(NCc3ccc(C(=O)NCc4ccccc4)cc3)c(=O)c2=O)CC1`: the inhibition – broadly, the relative decrease from the control value, in per cent – is -0.24% (inactive).

As to `CCn1c2ccccc2c2cc(NC(=O)CNC)ccc21`, the inhibition was 3.93% (inactive).

In the case of `Cc1c(CCO)c(=O)n(-c2ccccc2)n1S(=O)(=O)c1ccc(F)cc1`, the inhibition was 41% (active).

Regarding `Oc1ccc(N=Nc2nccs2)c(O)c1`, the inhibition is 0.92% (inactive).

Turning to `CNC(=O)c1csc(Cc2c(Cl)sc3ccc(Cl)cc23)n1`, the inhibition was -0.25% (inactive).

In the case of `Cc1cc(OCCCC(=O)NCCN2C(=O)S/C(=C\c3cccnc3)C2=O)ccc1Cl`, the inhibition was 6.03% (inactive).

Take `CN(C)C(=O)c1cccn(Cc2cccc(C(F)(F)F)c2)c1=O`: the inhibition was 1.53% (inactive).

Consider `O=C(COc1ccccc1F)NNC(=O)c1ccc(N2CCCCC2)c([N+](=O)[O-])c1`, for which the inhibition was 2.6% (inactive).

As to `O=C(C1CCCO1)N1CCN(C(=S)Nc2cccc(Cl)c2)CC1` (stereo not given), the inhibition is 9.12% (inactive).

As to `O=C(Nc1ccccc1Cl)/C(Cl)=C(\Cl)S(=O)c1ccccc1` (stereo not given), the inhibition was 104% (active).

Consider `CCCC(=O)Nc1nc2ccc(NC(=O)c3c(F)c(F)c(OC)c(F)c3F)cc2s1`, for which the inhibition is 83.3% (active).

For the compound `COc1ccc(-c2cc(C(=O)NCc3ccco3)no2)cc1OC`, the inhibition was 4.7% (inactive).

As for `C=C(C)Cn1c(SCC(=O)NCc2ccco2)nc2sc3c(c2c1=O)CCC3`, the inhibition is 1.93% (inactive).

Take `COc1cccc(-n2c(SCC(=O)c3c[nH]c4ccccc34)nc3ccccc3c2=O)c1`: the inhibition was 3.88% (inactive).

With `CCCc1ccc(C(=O)[C@@H]2[C@@H](C(C)=O)N3c4ccc(F)cc4C=C[C@@H]3[C@@]23C(=O)Nc2ccccc23)cc1`, the inhibition is -6.87% (inactive).

With `Cc1cc(N2CCOCC2)nc2ccc(NC(=S)N3CCN(Cc4ccccc4)CC3)cc12`, the inhibition was 5.21% (inactive).

Consider `CCN(CC)CCCN=Cc1c(O)n(-c2ccc(C)cc2)c(=O)c2ccccc12`, for which the inhibition is 1.41% (inactive).

Regarding `NC1=NC2(CCCCC2)N(c2ccc(F)cc2F)C(N)=N1`, the inhibition was 5.17% (inactive).

On to `NS(=O)(=O)c1ccc(NC(=O)COC(=O)c2ccc(Cl)nc2)cc1`, for which the inhibition is 4.09% (inactive).

In the case of `CN(C)CCCNC(=O)/C=C/c1ccc(OCc2c(F)cccc2Cl)cc1`, the inhibition is 7.63% (inactive).

On to `COC(=O)COc1cccc2c(=O)n(CC(=O)NCc3ccccc3)ccc12`, for which the inhibition is 44.3% (active).

Turning to `COC(=O)CNC(=O)c1ccccc1F`, the inhibition is 3.61% (inactive).

For the compound `CN1/C(=C\C(=O)c2oc3ccccc3c2N)C(C)(C)c2ccccc21`, the inhibition was 10.9% (inactive).

For `Oc1ccc2ccccc2c1N=Nc1nccs1`, the inhibition was 101% (active).

Take `COc1ccc(Cn2c(-c3ccc(Cl)cc3)c[n+]3ccccc23)cc1`: the inhibition is 76.4% (active).

`N#Cc1ncc(C(F)(F)F)cc1Oc1cccnc1`: the inhibition was 3.06% (inactive).

As to `O=c1oc2ccccc2cc1-c1csc(Nc2ccc(O)cc2)n1`, the inhibition is 37.3% (active).

With `Nc1ccc(Oc2ccc(Cl)cc2)cc1`, the inhibition is 9.91% (inactive).

Take `O=C(Nc1ccc2c(c1)OCCO2)c1cnccn1`: the inhibition was 4.31% (inactive).

`O=C(NNC(=O)C1C2CCC(C2)C1C(=O)O)c1ccc(Cl)cc1` (stereo not given): the inhibition was 2.39% (inactive).

Consider `CN(Cc1cccnc1)C(=O)c1cc(COc2ccc3ncccc3c2)on1`, for which the inhibition was 84.6% (active).

As to `Cc1ccccc1OCC(=O)Nc1nc(C)c(C(=O)N(C)C)s1`, the inhibition is 7.55% (inactive).

On to `CCN(CC)CCn1c(N)c(S(=O)(=O)c2ccccc2)c2nc3ccccc3nc21`, for which the inhibition is 5.27% (inactive).

Turning to `Cc1ccc(-c2nn(-c3ccccc3)cc2CN(Cc2ccccc2)C(=O)CCC(=O)O)o1`, the inhibition was 6.11% (inactive).

For the compound `COC(=O)c1cc(NC(=O)c2ccco2)ccc1N1CCOCC1`, the inhibition is 1.48% (inactive).

For `C=CCNC(=S)NNC(=O)c1cc(Cl)ccc1OC`, the inhibition was 2.83% (inactive).

`CCOC(=O)c1ccc(NNC(C)=O)c([N+](=O)[O-])c1`: the inhibition is -0.42% (inactive).

On to `O=C(O)c1cccc(NC(=S)N/N=C/c2c[nH]c3ccccc23)c1`, for which the inhibition is 7.89% (inactive).

For the compound `Cc1nc(/N=C(\N)NC(=O)NC2CCCCC2)nc2ccccc12`, the inhibition was 4.49% (inactive).

With `COc1ccc(C(=O)C[n+]2ccc(N)c(C)c2C)cc1`, the inhibition is 74.6% (active).

`CCCC1=Nc2cc(C(=O)NCc3ccco3)ccc2Sc2ccccc21`: the inhibition is 80.2% (active).

Take `CCc1cccc(CC)c1NC(=S)NCc1ccc2[nH]c(C)cc2c1`: the inhibition is 8.67% (inactive).

As for `CCCCN(C)c1ccc([N+](=O)[O-])cc1`, the inhibition is 8.6% (inactive).

For `COC(=O)C1=C(N)Oc2c(oc(CO)cc2=O)C1c1c(F)cccc1Cl` (stereo not given), the inhibition is 1.36% (inactive).

Take `Cc1cc(OCCN2CCCC2)ccc1C(C)C`: the inhibition was 1.72% (inactive).

Take `COc1ccc(CCNC(=O)CC2SC(=Nc3cc(C)cc(C)c3)NC2=O)cc1OC` (stereo not given): the inhibition is 2.92% (inactive).

As to `COc1ccc(-n2nnnc2-c2nc3ccccc3s2)cc1`, the inhibition is 2.01% (inactive).

Consider `COc1cc(OC)cc(C(=O)N[C@H](C(=O)Nc2nc3ccccc3[nH]2)C(C)C)c1`, for which the inhibition was 16.4% (inactive).

As for `O=C(COC(=O)c1cc(=O)[nH]c2ccccc12)Nc1nc(-c2cccc(Br)c2)cs1`, the inhibition is 3.32% (inactive).

Regarding `COc1ccc(Nc2cc(Cl)ccc2C(=O)O)cn1`, the inhibition was -9.44% (inactive).

Regarding `O=C(O)Cc1csc(NC(=O)CSc2nnnn2-c2ccc(O)cc2)n1`, the inhibition was -4.21% (inactive).

Consider `CCn1c(SCC(=O)Nc2sc(C)c(C)c2C#N)nnc1C1CC1`, for which the inhibition was -1.4% (inactive).

For the compound `Cc1cccc(Cn2cnc3c(N)c(C)c(C)cc32)c1`, the inhibition was 32.6% (active).

Turning to `CN1/C(=C\C=C2\N=C(c3ccc(F)cc3)OC2=O)C(C)(C)c2ccccc21`, the inhibition was 30.4% (active).

Regarding `O=C(Cc1ccc2c(c1)CCCC2)Nc1ccccc1Cl`, the inhibition is 6.44% (inactive).

For `CCOC(=O)C1=C(C)NC(=S)NC1c1cccs1` (stereo not given), the inhibition is 3.93% (inactive).

`O=C(NNc1ccccn1)c1ccc(Cl)nc1`: the inhibition was 3.58% (inactive).

With `C[n+]1ccc(/C=C/c2c[nH]c3ccccc23)cc1`, the inhibition was 75.7% (active).

With `O=C(Cn1cnc2ccccc21)N/N=C/c1ccco1`, the inhibition was 1.87% (inactive).

On to `CC1(C)CC(CNCCC(c2ccc(F)cc2)c2ccco2)CCO1` (stereo not given), for which the inhibition is 4.73% (inactive).

With `CCOc1ccc(Br)cc1CSC(=N)N`, the inhibition is 6.11% (inactive).

For the compound `CCOC(=O)N1CCN(C(=O)C2CCN(c3ncnc4c3sc3cccc(F)c34)CC2)CC1`, the inhibition is 40.6% (active).

As for `CSc1nc(N(C)NC(=O)c2cccc(C)c2)c2ccccc2n1`, the inhibition was 90.9% (active).

Regarding `COc1cccc(Cn2cnc3c([N+](=O)[O-])c(C)c(C)cc32)c1`, the inhibition was 9.27% (inactive).

For the compound `CC(=O)c1cc(-c2ccccc2)n(CCC(=O)NC2CCCCCC2)c1C`, the inhibition is 1.01% (inactive).

Turning to `CCNC(=O)c1sccc1-n1cccc1`, the inhibition was 2.59% (inactive).

Turning to `COc1ccc(-c2nn(C)c(=O)c3ccccc23)cc1NC(=O)COc1ccccc1`, the inhibition was -0.19% (inactive).

Take `COc1ccc(NC(=O)/C(Cl)=C(/Cl)S(=O)Cc2ccc(C)cc2)cn1` (stereo not given): the inhibition is 103% (active).

Regarding `CCc1ccc(-n2c(SCc3cc(=O)n4cc(Br)ccc4n3)nc3[nH]ncc3c2=O)cc1`, the inhibition is 3.56% (inactive).

Turning to `Cc1ccc(-c2c[n+](CC(=O)Nc3ccccc3)c3n2CCC3)cc1`, the inhibition was 0.41% (inactive).

On to `COc1cc(Cl)c(C)cc1NC(=O)[C@@H]1CCCN1C(=O)c1cccs1`, for which the inhibition was 6.13% (inactive).

Consider `Cc1ccc(N/N=C2\COC(C)(C)CC2=O)cc1`, for which the inhibition was -2.17% (inactive).

`Cc1cc(C(=O)CSc2nc(N)cc(=O)[nH]2)c(C)n1CCc1ccc(Cl)cc1`: the inhibition was 6.39% (inactive).

For `COc1cc(C2CC(=O)c3cnc(NC(C)=O)nc3C2)cc(OC)c1OC` (stereo not given), the inhibition was 2.9% (inactive).

Turning to `COc1ccccc1/C=N\Nc1cc(C)nc(-n2nc(C)cc2C)n1`, the inhibition is 7.87% (inactive).

Take `O=C(O)c1cccnc1Sc1ncnc2sc3c(c12)CCC3`: the inhibition was -7.35% (inactive).

As for `Cn1c(=O)c2c(nc(N/N=C/c3cccs3)n2Cc2ccc(Br)cc2)n(C)c1=O`, the inhibition is 2.68% (inactive).

`COc1cc(/C=N\Nc2ccc([N+](=O)[O-])cn2)ccc1OCC(=O)O`: the inhibition is 10.2% (inactive).

For the compound `COc1ccc2[nH]c(C(=O)Nc3ccccc3Cl)cc2c1`, the inhibition was -2.76% (inactive).

As to `Cc1cc(C(=O)CSc2nc(N)cc(=O)[nH]2)c(C)n1Cc1ccco1`, the inhibition was 33.8% (active).

Regarding `Nc1nc(Sc2ncccc2[N+](=O)[O-])n[nH]1`, the inhibition was -0.31% (inactive).

As for `Cc1ccc(S(=O)(=O)CC(=O)Nc2c(C)n(C)n(-c3ccccc3)c2=O)cc1`, the inhibition was 7.55% (inactive).

In the case of `Cn1c(-c2ccccc2)c[n+]2c1CCCCC2`, the inhibition was 3.67% (inactive).

As for `O=C(CN1CCCCC1)Nc1ccccc1Cl`, the inhibition was 5.49% (inactive).

As to `O=S(=O)(c1ccc(-c2ccccc2)cc1)N1CCCC1`, the inhibition is 7.94% (inactive).

Turning to `O=C(CSc1nnc(-c2c[nH]c3ccccc23)n1-c1ccc(F)cc1)NCc1ccco1`, the inhibition is 93.5% (active).

Take `Cc1noc(C)c1COc1cccc(C(=O)Nc2cccnc2)c1`: the inhibition is 1% (inactive).

On to `Cc1ccc(NC(=O)c2oc3ccccc3c2C)c([N+](=O)[O-])c1`, for which the inhibition is 2.45% (inactive).

With `Cc1ccc(CN2CCN(Cc3ccccc3-c3ccco3)CC2CCO)o1` (stereo not given), the inhibition is 6.27% (inactive).

For the compound `COc1ccc2c(c1OC)C(=O)OC2Nc1nc(-c2ccccc2)cs1` (stereo not given), the inhibition was 40.2% (active).

With `O=C(NCC1CCCCC1)c1cc(S(=O)(=O)N2CCCCC2)ccc1N1CCOCC1`, the inhibition is 8.85% (inactive).

Consider `COc1ccc(OCCC(=O)c2ccc(OC)cc2)cc1`, for which the inhibition is -3.65% (inactive).

With `Oc1ccc2ccccc2c1C=Nc1ccccc1`, the inhibition is 3.24% (inactive).

As for `COc1ccc2nc(Nc3nc4ccc(NC(C)=O)cc4s3)sc2c1`, the inhibition is 1.76% (inactive).

As to `Cc1ccc(/C=N/NC(=O)COc2ccccc2-c2ccccc2)cc1`, the inhibition is 83.4% (active).
